Screens as filed in PubChem BioAssay.
A selection: hits, their analogues and other compounds. The true share with any hit is near 3.8%.
GLS inh = inhibitors of human glutaminase (GLS); O94925; GLS enzymatic activity, qHTS titration; Potency, µM (titrated, usually from 45.5 µM), without a hit: at the top dose activity change, negative = inhibition, actives largely listed as inhibitors; actives 0.21% (n = 410,000)
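hKGA in 45 mM KH2PO4 (pH 8.2), 0.02% Tween-20 with compound, then 1mM L-Glutamine (stock as added) plus glutamate oxidase/HRP/Amplex red coupling mix. Fluorescence read initially and after 30 min at RT; signal change reflects glutamate formation.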
TrxR1 substrate = substrates of rat thioredoxin reductase 1. Potency, µM (doses to about 114 µM), for the others: top-dose activity change, negative = substrate turnover. actives 0.01% (n = 390,000). purified TrxR1 substrate turnover, NADPH consumption readout. AID 588456; also: nearly all actives have a fitted effect of over 50% in size
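Rat TrxR1, dispensed at 90 nM, was prereduced with 400 uM NADPH (final) for 5 min at ~22 deg C, then incubated with compound 15 min before 400 uM selenite. A first-read NADPH fluorescence drop versus no-compound background flagged substrates.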
GCN5L2 inh = blocks human GCN5L2 histone acetyltransferase | Potency, µM (titrated, usually from 58.9 µM), for inactives: top-dose activity change, negative = inhibition, actives largely listed as inhibitors | Q92830 | actives 0.21% (n = 390,000) | GCN5L2 HAT assay, ThioGlo1 CoA-SH fluorescence
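ThioGlo1-coupled HAT assay: 20nM GCN5L2, 70uM acetyl-CoA, 75uM H3(1-25) peptide, pH 7.5. Fluorescence read at 340/540nm at start and after 20 min at room temperature.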
TrxR1 inh = blocks rat thioredoxin reductase 1; AID 588453; actives 1% (n = 390,000); Potency, µM (highest dose often 114 µM), for inactives: top-dose activity change, negative = inhibition, actives largely listed as inhibitors; recombinant rTrxR1, NADPH fluorescence consumption, selenite substrate; O89049; also: nearly all actives have a fitted effect of over 65% in size
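Rat TrxR1 (90 nM in the dispensed reagent) was pre-reduced with 400 uM NADPH for 5 min at room temperature, then incubated with compound for 15 min. After 400 uM selenite was added, NADPH fluorescence (Ex 340/Em 450 nm) was followed for 8 min.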
Sfp PPTase inh = inhibitors of Bacillus subtilis Sfp phosphopantetheinyl transferase; Q9F4F7; Biochemical Sfp PPTase activity, qHTS; Potency, µM, without a hit: largest response in the series, negative = inhibition, usual class: inhibitors; actives 3.5% (n = 310,000);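 also: the enzyme is Sfp with the accession as filed and its product quenches rhodamine fluorescence; 0% = enzyme reaction without inhibitor and -100% = no enzyme wells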
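After 15 min at room temperature with compound, 15 nM Sfp received 5 uM rhodamine-CoA plus 12.5 uM BHQ-2-ybbR (50 mM Hepes pH 7.6, 10 mM MgCl2). Rate came from the fluorescence difference over 30 min, ex 525/em 598 nm.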
VDR inh = blocks the human vitamin D receptor. actives 0.93% (n = 400,000). VDR-SRC2-3 peptide fluorescence polarization, 2 h. Potency, µM, without a hit: max response, negative = inhibition, usual class: inhibitors
Target sequence (P11473 whole entry, looked up): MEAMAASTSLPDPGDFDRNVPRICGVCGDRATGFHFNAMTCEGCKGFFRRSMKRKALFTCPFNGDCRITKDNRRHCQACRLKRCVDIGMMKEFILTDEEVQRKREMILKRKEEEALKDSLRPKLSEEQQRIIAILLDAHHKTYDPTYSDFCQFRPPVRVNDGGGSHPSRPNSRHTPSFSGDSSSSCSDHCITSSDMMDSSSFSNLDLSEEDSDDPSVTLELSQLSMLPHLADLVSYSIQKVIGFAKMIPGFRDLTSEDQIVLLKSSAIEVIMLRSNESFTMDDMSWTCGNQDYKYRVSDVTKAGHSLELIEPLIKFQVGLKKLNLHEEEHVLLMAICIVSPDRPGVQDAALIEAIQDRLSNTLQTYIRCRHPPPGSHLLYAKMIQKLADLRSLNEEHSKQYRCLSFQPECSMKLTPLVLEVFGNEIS
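Signal is fluorescence polarization, reporting how far test compounds block the interaction of VDR with the SRC2-3 coregulator peptide after a 2 h room-temperature incubation.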
An asterisk follows results filed as active; ? = inconclusive; nt = not tested or not shown; ! = not active in a repeat; [ ] = remark or other dose. Calls follow the shape of the dose curve; as a rule, active = well fitted curve in the direction sought with a large enough effect; inconclusive = small, poorly fitted or top-dose-only effect, or another doubt; inactive = no such curve, though single readings can be large; an effect the other way counts as inactive or inconclusive. Unless noted, % is scaled to controls: 0 for no effect and ±100 for the full control effect; potency is read from the fitted curve at half-maximal effect.

SMILES | GLS inh | TrxR1 substrate | GCN5L2 inh | TrxR1 inh | Sfp PPTase inh | VDR inh
COc1ccc(S(=O)(=O)Nc2ccc(F)cc2)cc1N(C)S(=O)(=O)c1ccc(Cl)cc1 | 13% | -9% | 7% | 15% | -12% | 0%
COc1ccc(N2C(=O)CC(Sc3n[nH]c(-c4cccc(C)c4)n3)C2=O)cc1 (configuration not stated) | -14% | 18%[57.1 µM] | ? | ? | 3.2µM* | 12%
Cc1cc2ccccn2c1C(=O)c1ccc(N/N=C/c2ccc(C(=O)O)cc2)c([N+](=O)[O-])c1 | 10µM* | -2% | -5% | 13% | 5% | -8%
CCc1sc(/C=C(/C#N)C(N)=S)cc1[N+](=O)[O-] | 22% | -2% | ? | ? | 2.8µM* | ?
Oc1c(C=Nc2ccccc2)sc2ccccc12 | 7% | -15% | -17% | -17% | 20% | 23%
CCCn1nnnc1NCc1ccc(SC)cc1 | -10% | -2% | 1% | 12% | 14% | 90%
COc1cc(/C=C2/C(=N)N3C(c4ccccc4)=CSC3=NC2=O)ccc1OCC(=O)O | 15% | -5% | -1% | -17% | 8% | -24%
COc1ccc(OC)c(/C=N/n2c(COc3ccccc3)n[nH]c2=S)c1 | -18% | 1% | -11% | 1% | 0% | -4%
Cc1cnc(C(=O)Nc2nnc(C)s2)cn1 | 0% | 0%[57.1 µM] | 0% | 16%[57.1 µM] | 79µM* | -16%
COc1ccc(CN2CCc3ccccc3C2)cc1Br | 9% | 4% | -3% | 26% | 79µM* | 5%
CNC(=O)c1c(NC(=O)c2nc3ccccc3s2)sc2c1CCC2 | nt | nt | -3% | nt | 18µM* | nt
O=c1oc2c(O)c(O)cc3c(=O)oc4c(O)c(O)cc1c4c23 | 2.8µM*! | 4% | ? | 5% | ? | 40µM*!
CCc1ccc(CNc2ccc3c(c2)ncn3CC)cc1 | -15% | 15% | -5% | 1%[57.1 µM] | -2% | 8%
N=c1c(S(=O)(=O)c2ccc(Cl)cc2)cc2c(=O)n3ccccc3nc2n1CCc1ccccc1 | nt | nt | 1% | nt | 25µM* | nt
Cc1c([N+](=O)[O-])cc(C(=O)Oc2ccc(Br)cc2C(=S)N2CCCCC2)cc1[N+](=O)[O-] | 8% | 4% | 0% | ? | 2% | -11%
CCn1c(SCc2nc3ccccc3nc2C)nnc1-c1cccs1 | 6% | -2% | -5% | -5% | 5% | -8%
O=C(O)/C=C/C(=O)c1ccc(O)cc1 | 8% | -6% | -6% | 18µM* | 2.2µM* | ?
O=C(O)C(Cc1ccccc1)N1C(=O)/C(=C/c2cccs2)SC1=S (configuration not stated) | 10% | 0%[57.1 µM] | 1% | 8%[57.1 µM] | -22% | 79µM*
Cc1cccc(NC2=C(NCCO)C(=O)c3ccccc3C2=O)c1 | 3% | 6% | -2% | 37%[57.1 µM] | -12% | ?
CCOC(=O)OCC/C(SC(=O)OCC)=C(\C)N(C=O)Cc1cnc(C)nc1N | 2% | nt | nt | nt | nt | nt
CC(C)CC(=O)N1CCN(Cc2cccc([N+](=O)[O-])c2)CC1 | 2% | -2% | -23% | 14% | 4% | -2%
O=c1/c(=C\c2cc([N+](=O)[O-])cc([N+](=O)[O-])c2O)sc2nc3ccccc3n12 | ? | 0%[57.1 µM] | ? | ? | 22µM* | 40µM*
CCCCc1nc2ccccc2c(NC(=O)CN(CC)CC)c1CCC | 9% | -1% | -15% | 9% | ? | 6%
CCCC(O)(CCC)C(=O)NN(C(=O)CCl)c1ccccc1 | -9% | 8% | 4% | 11µM* | -1% | 7%
CC(c1n[nH]c(=S)n1Cc1ccccc1)N(C)C (configuration not stated) | ? | -9% | 1% | -37% | 89µM* | ?
SMILES | GLS inh | TrxR1 substrate | GCN5L2 inh | TrxR1 inh | Sfp PPTase inh | VDR inh
Cc1ccc2nc(N(CCN(C)C)C(=O)c3ccc4ccccc4c3)sc2c1 | -3% | -2% | -5% | 12% | ? | -3%
O=C(NCc1cccc(Cl)c1)N1CCN(S(=O)(=O)c2ccccc2F)CC1 | -1% | 3% | -2% | 22% | 6% | 12%
CCOC(=O)c1c(NC(=O)COC(=O)c2ccncc2)sc(C)c1C | 1% | -6%[57.1 µM] | -9% | 4%[57.1 µM] | 79µM* | -4%
O=C(Cn1nnc(-c2ccccc2F)n1)N1CCCCC1 | 1% | 5% | ? | 28% | 7% | -1%
COC(=O)C1=C(C)N(CCc2ccc(OC)c(OC)c2)C(=O)/C1=C\N(C)C | -2% | 4% | -4% | 10µM* | -23% | ?
O=C1CC(NC2CCN(C(=O)c3cccc(F)c3)CC2)C(=O)N1 (configuration not stated) | 11µM* | 2% | -4% | 8% | 20% | -8%
CCOc1cc(N2CCOCC2)c(OCC)cc1NC(=O)c1cc(-c2ccco2)nc2ccccc12 | 9% | -5% | -5% | -5% | 28µM* | 6%
CC(=O)Nc1ccc(-c2nc3ccc(NC(C)=O)cc3o2)cc1 | -1% | 468% | -22% | 50µM* | 24% | 12%
COC(=O)c1ccccc1NC(=S)NC(=O)C1CCCCC1 | 2% | -3% | -1% | 16µM* | -5% | -30%
COCCCn1c(=N)c(C(N)=S)cc2c(=O)n3cccc(C)c3nc21 | 19% | 202% | nt | -8% | nt | ?
N#CC(c1nc2ccccc2nc1N1CCCC1)S(=O)(=O)c1cccs1 (configuration not stated) | 3% | 6% | -8% | -16% | 50µM* | 10%
CC(C)OC(=O)CSc1nnc(-c2ccc(C(C)(C)C)cc2)n1N | -12% | -7% | 1% | -22% | 16µM* | ?
O=C(OC1CCN(c2ncc(C(F)(F)F)cc2Cl)CC1)c1ccc(Cl)cc1 | -22% | 4% | 4% | 10% | -10% | 8%
C=CCOc1ccc(C2C(C(=O)c3cccs3)=C(O)C(=O)N2c2nnc(C)s2)cc1 (configuration not stated) | -1% | -10% | nt | -28% | nt | -16%
CCOc1cc(/C=C2\NC(=O)NC2=O)cc([N+](=O)[O-])c1O | -20% | -11% | -28% | 50µM* | 2% | 20%
Cc1nc2ccsc2c(=O)n1-c1cccc(Cl)c1 | -5% | -9% | nt | 3%[57.1 µM] | nt | 5%
CCN(CC)CCC(=O)N1c2ccccc2Sc2ccc(Cl)cc21 | -5% | 6% | 1% | 11% | 8% | 50µM*!
CCCCCCc1ccc(OCC(=O)OC)cc1OCC(=O)OC | 5% | 5% | -3% | 24% | 7% | 0%
CCc1ccc(NCCC(=O)c2ccc(Cl)cc2)cc1 | 5% | 13% | 1% | ? | 18% | -11%
Cn1nnnc1SCC(=O)c1cccs1 | -4% | -4% | 4% | ? | 45µM* | ?
CS/C(=C\[N+](=O)[O-])Nc1ccc(F)cc1 | 2% | -24%[57.1 µM] | nt | ? | -5% | -28%
